Laboratory results as given in PubChem BioAssay AID720550 (National Center for Advancing Translational Sciences (NCATS), 2013).
Results filed as inconclusive are left out. Where a call stands in place of a potency, no number is given. Calls of active or inactive are those of the source. Calls come from the whole dose curve; as a rule, active = well fitted curve in the direction sought with a large enough effect; inconclusive = small, poorly fitted or top-dose-only effect, or another doubt; inactive = no such curve, though single readings can be large or run the other way.

Assay: qHTS for Inhibitors of Bloom's syndrome helicase (BLM): Thiazole Orange DNA Binding Counterscreen for SAR.
Details: fluorescence; Potency: Thiazole orange DNA displacement; series mostly up to 57.1 µM
Text: Human RecQ DNA helicases participate in maintenance of genome stability and DNA repair. While other types of helicases have been explored as targets for drug development, members of the RecQ family have remained less well characterized. Mutations of the Bloom helicase gene have been associated with the rare human genetic disease called Bloom syndrome. […] Moreover, identified inhibitors can be used in cells and animal models to examine the consequences of inhibition on the survival of cancer cells where it has been shown that BLM plays an important role.
A fluorescence-based, biochemical assay in 1536 well format was developed to evaluate inhibition of BLM DNA unwinding activity. This assay was used to screen the MLPCN library. The resulting compounds were subjected to orthogonal and secondary biochemical assays to triage the initial hits, to classify compounds based on mode of action and to derive structure activity relationships (SARs) of candidate effectors. The Thiazole Orange (ThO) DNA binding (TO-binding) is used to eliminate inhibitors that operate via nonspecific DNA binding. This displacement assay is miniaturized for a 1536-well format and utilizes a ThO dye bound to unlabeled DNA. Inactivation or no significant activity is the desired outcome for this assay.
NIH Chemical Genomics Center [NCGC]
NIH Molecular Libraries Probe Centers Network [MLPCN]
Assay Submitter (PI): Opher Gileadi, Structural Genomics Consortium, University of Oxford, UK
Compounds were added to a 4 uL mixture of 50 nM DNA and 100 nM ThO via pintool transfer. The fluorescence signal (excitation 480 nm, emission 530 nm) was measured after 15 min incubation at room temperature using the ViewLux CCD imager.

Structure (SMILES)	Potency
O=C(Nc1ccc(Br)cc1)Nc1nnc(-c2ccncc2)s1	inactive
O=C(Nc1ccc(Cl)c(Cl)c1)Nc1nnc(-c2ccc(F)cc2)s1	inactive
N/C(=N\c1nnc(-c2ccncc2)s1)Nc1ccc(Cl)c(Cl)c1	inactive
O=C(Nc1ccc(-c2cn[nH]c2)c(C(F)(F)F)c1)Nc1nnc(-c2ccncc2)s1	inactive
O=C(Nc1ccc2ccccc2c1)Nc1nnc(-c2ccc(F)cc2)s1	inactive
c1ccc2[nH]c(Nc3nnc(-c4ccncc4)s3)nc2c1	inactive
Cc1cc(NC(=O)Nc2nnc(-c3cccnc3)s2)ccc1Br	inactive
O=C(Nc1ccc(F)c(C(F)(F)F)c1)Nc1nnc(-c2ccncc2)s1	inactive
N#Cc1cccc(NC(=O)Nc2nnc(-c3ccncc3)s2)c1	inactive
O=C(Nc1cc(C(F)(F)F)cc(C(F)(F)F)c1)Nc1nnc(-c2ccncc2)s1	inactive
O=C(Nc1ccc(Cl)cc1)Nc1nnc(-c2ccncc2)s1	inactive
O=C(Nc1ccc(Br)c(Br)c1)Nc1nnc(-c2cccnc2)s1	inactive
O=C(NCc1ccc(Cl)c(Cl)c1)Nc1nnc(-c2ccncc2)s1	inactive
CC(C)(C)c1cccc(NC(=O)Nc2nnc(-c3ccncc3)s2)c1	inactive
O=C(Nc1ccccc1)Nc1nnc(-c2ccncc2)s1	inactive
O=C(NCc1ccccc1)Nc1nnc(-c2ccncc2)s1	inactive
O=C(Nc1ccc2sccc2c1)Nc1nnc(-c2cccnc2)s1	inactive
O=C(Nc1ccc(-c2nc3ccccc3[nH]2)cc1)Nc1ccc2c(c1)CCCO2	inactive
O=C(Nc1ccc2ccccc2c1)Nc1nnc(C2CCCCC2)s1	inactive
O=C(Nc1ccc2ccccc2c1)Nc1nnc(-c2ccc(Cl)cc2Cl)s1	inactive

Structure (SMILES)	Potency
Cc1ccc(-c2nnc(NC(=O)Nc3ccc4ccccc4c3)s2)cc1	inactive
O=C(Nc1ccc(F)c(F)c1)Nc1nnc(-c2ccncc2)s1	inactive
Cc1cc(NC(=O)Nc2nnc(-c3cccnc3)s2)ccc1F	inactive
O=C(Nc1nnc(-c2ccncc2)s1)Nc1ccc(Cl)c2ccccc12	inactive
O=S(=O)(Cc1ccc(Cl)c(Cl)c1)Nc1nnc(-c2ccncc2)s1	inactive
O=C(Nc1ccc(Cl)c(C(F)(F)F)c1)Nc1cccc(-c2ccncc2)n1	inactive
CN(C(=O)Nc1ccc2ccccc2c1)c1nnc(-c2ccncc2)s1	inactive
O=C(Nc1ccc(Cl)c(Cl)c1)Nc1ccnc(-c2ccncc2)n1	inactive
Cc1ccccc1-c1nnc(NC(=O)Nc2ccc3ccccc3c2)s1	inactive
N#Cc1cc(NC(=O)Nc2cccc(-c3ccncc3)n2)ccc1Cl	inactive
Cc1cc(NC(=O)Nc2nnc(-c3ccncc3)s2)ccc1F	inactive
O=C(Nc1ccc2ccccc2c1)Nc1nnc(-c2ccc(O)cc2)s1	inactive
CC(C)(C)c1ccc(-c2nnc(NC(=O)Nc3ccc4ccccc4c3)s2)cc1	inactive
O=C(Nc1ccc(Cl)c([N+](=O)[O-])c1)Nc1cccc(-c2ccncc2)n1	inactive
O=C(Nc1ccc2ccccc2c1)Nc1cccc(-c2ccncc2)n1	inactive
O=C(Nc1nnc(-c2ccncc2)s1)Nc1ccc(Cl)cc1Cl	inactive
N#Cc1ccc(NC(=O)Nc2nnc(-c3ccncc3)s2)cc1	inactive
Cc1cnccc1-c1nnc(NC(=O)Nc2ccc(F)c(C(F)(F)F)c2)s1	inactive
O=C(Nc1ccc(Br)c(Br)c1)Nc1cccc(-c2ccncc2)n1	inactive
N#Cc1cc(NC(=O)Nc2nnc(-c3ccncc3)s2)ccc1-c1cn[nH]c1	inactive
